The entries come from a sample that favours hits as a whole.
VDR inhibitor: blocks the human vitamin D receptor | P11473 | VDR-SRC2-3 peptide fluorescence polarization, 2 h | Potency, µM, for inactives: max response, negative = inhibition, hits mostly inhibitors | 0.93% of 400,000 active | AID 504847; also: % is scaled to controls: 0 for no effect and ±100 for the full control effect
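Fluorescence polarization assay of small-molecule disruption of VDR binding to coregulator peptide SRC2-3. Compounds and controls pin-transferred, then read after 2 h incubation at ambient room temperature.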
G9a inh: inhibitors of human histone lysine methyltransferase G9a; G9a H3K9 monomethylation, AlphaScreen, 2 h; 8.8% of 350,000 active; AID 504332; Q96KQ7; Potency, µM (top dose mostly 102 µM), without a hit: at the highest dose activity, negative = inhibition, actives largely listed as inhibitors; also: % is scaled to controls: 0 for no effect and ±100 for the full control effect; nearly all actives have a fitted effect of over 75% in size
Target sequence (Q96KQ7 913-1193 limits assumed): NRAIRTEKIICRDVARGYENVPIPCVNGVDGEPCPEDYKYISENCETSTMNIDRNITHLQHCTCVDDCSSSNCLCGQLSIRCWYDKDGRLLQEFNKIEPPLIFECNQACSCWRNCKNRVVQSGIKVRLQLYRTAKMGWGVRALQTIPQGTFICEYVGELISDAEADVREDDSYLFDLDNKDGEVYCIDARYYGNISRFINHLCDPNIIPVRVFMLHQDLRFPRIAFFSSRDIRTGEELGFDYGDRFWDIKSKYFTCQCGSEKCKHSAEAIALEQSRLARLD
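Readings reflect AlphaScreen signal from monomethyl-H3K9 antibody detection. HMT at 20 nM; substrate b-H3K9 500 nM; cofactor SAM 20 uM; 2 h RT reaction; compounds tested as titrations in qHTS with 15 min preincubation.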
GRP78 ERSR act: induces the endoplasmic reticulum stress response in human glioma cells | Potency, µM, inactives show at the highest dose activation, actives largely listed as activators | U87-MG GRP78 promoter luciferase reporter, 16 h | 0.02% of 420,000 active; also: series mostly up to about 76 µM; % of control where 0% means no effect; nearly all actives have a fitted effect of over 35% in size
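Stably transfected U87-MG glioma cells carrying a GRP78-based luciferase sensor; 16 h compound incubation. Luminescence end-point read 10 min after Bright-Glo addition at room temperature.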
Sfp PPTase inh: Sfp phosphopantetheinyl transferase inhibition; Q9F4F7; Biochemical Sfp PPTase activity, qHTS; Potency, µM, for the others: largest response in the series, negative = inhibition, actives largely listed as inhibitors; 3.5% of 310,000 active; AID 1490;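 also: the enzyme is Sfp with the accession as filed and its product quenches rhodamine fluorescence; 0% = enzyme reaction without inhibitor and -100% = no enzyme wells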
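Compounds were incubated with enzyme (final 15 nM) for 15 min at room temperature before substrate addition started the reaction. Fluorescence at 525 nm excitation, 598 nm emission was recorded immediately and after 30 minutes.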
12-LOX inh: blocks human arachidonate 12S-lipoxygenase | P18054 | purified 12hLO, xylenol orange hydroperoxide absorbance | Potency, µM (titrated, usually from 108 µM), for the others: top-dose activity change, negative = inhibition, usual class: inhibitors | 1.1% of 580,000 active; also: % is scaled to controls: 0 for no effect and ±100 for the full control effect
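Purified human 12hLO (150 nM final) in 25 mM Hepes, 0.01% Triton X-100, pH 7.0 was preincubated 15 min at room temperature with compound. Then 40 uM arachidonic acid was added, 30 min. Hydroperoxide was read by Fe-XO absorbance ratio 573/405 nm.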
Starred values were filed as active, the others as inactive; ? = inconclusive; · = not tested or not shown; ! = not confirmed by another sample; [ ] = another dose, or the depositor's remark. Calls follow the shape of the dose curve; as a rule, active = well fitted curve in the direction sought with a large enough effect; inconclusive = small, poorly fitted or top-dose-only effect, or another doubt; inactive = no such curve, though single readings can be large; an effect the other way counts as inactive or inconclusive. Potency is read from the fitted curve at half-maximal effect.

SMILES	VDR inhibitor	G9a inh	GRP78 ERSR act	Sfp PPTase inh	12-LOX inh
Cn1cnnc1SCC(=O)c1ccco1	-21%	45µM*	-2%	-21%	-33%[57.4 µM]
O=C(Nc1ccc(-n2cccn2)cc1)C1CCN(Cc2ccccn2)CC1	-9%	35µM*	-2%	0%	?
COc1ccc(NCC(=O)n2c(C)c(C)c3ccccc32)cc1	?	10µM*	-4%	8%	?
COc1ccc(/C=C/C(=O)OCC(=O)Nc2ccc(Cl)c(S(=O)(=O)N(C)C)c2)cc1OC	-5%	12%[59 µM]	-3%	6%	0.79µM*
Nc1nccnc1C(=O)Nc1cccc(F)c1	·	·	·	·	6%
Cc1ccc(C(=O)/C=C/c2ccc(-c3ccc(Cl)c(Cl)c3)o2)cc1	·	·	·	·	-81%
CC(C(=O)NCc1ccccc1Cl)N(c1ccccc1)S(C)(=O)=O (stereo not drawn)	·	·	·	·	-6%
CCC(C(=O)Nc1nnc2n1CCS2)c1ccccc1 (stereo not drawn)	4%	-47%[59 µM]	-1%	·	-5%
CCCCCCCCCCCC(=O)OCC(O)CO (stereo not drawn)	4%	18%[59 µM]	1%	1%	-23%
COc1ccc(/C=N\NC(=O)c2sccc2C)cc1Cn1nc(C)cc1C	4%	30%	1%	1%	5%
Cc1cc(-n2c(C)cc(C(=O)CSc3nnc(C(C)Oc4ccccc4F)o3)c2C)no1 (stereo not drawn)	·	·	·	·	5%
COc1ccc(-c2c3c(=O)n(C)c(=O)n(C)c3cn2-c2cccc(N)c2)cc1	4%	11µM*	0%	·	-19%
CSc1nsc(SCC(=O)Nc2ccc(O)c(C(=O)O)c2)n1	-1%	40µM*	-3%	-28%	40µM*
COc1cc(-c2nc3c4ccccc4nc(=S)n3[nH]2)cc(OC)c1OC	14%	·	-2%	-7%	?
Cc1c(C2CC(=O)N(c3ccccc3)C2=O)[nH]n(-c2ccccc2)c1=O (stereo not drawn)	45%	35µM*	-7%	3%	0%
CN(C)c1cccc(C(=O)NNC(=O)c2ccc(CSc3ccc(Cl)cc3)cc2)c1	·	·	·	·	24%
COc1ccc(-c2nc(CS(=O)CC(=O)NCC(OC)OC)c(C)o2)cc1OC (stereo not drawn)	·	·	·	·	-10%
Nc1cc2nn(-c3ccccc3)nc2cc1Cl	-18%	?	-1%	40µM*	5.6µM*
Cc1ccc(-n2c(C3CCN(C(=O)COc4ccc(F)cc4)CC3)n[nH]c2=O)cc1	·	·	·	·	45µM*
Cc1ccc2cc(CCl)c(Cl)nc2c1C	·	·	·	·	4.5µM*
COc1ccc(CNc2ncncc2-c2ccoc2)c(OC)c1	50µM*	0%[0.501 µM]	-1%	2%	?
O=c1[nH]c2ccc(NC(=S)Nc3ccccc3)cc2[nH]1	-2%	45µM*	0%	?	?
COc1ccc(CN(C)C(=O)CNC(=O)c2ccc3ccccc3c2)c(OC)c1	-5%	-1%	-2%	6%	-16%
O=C(NCc1ccc(Cl)cc1)c1ccc2c(c1)NC(=O)C(CS(=O)(=O)Cc1ccc(F)cc1Cl)N2 (stereo not drawn)	22%	16µM*	-1%	·	?
O=[N+]([O-])c1cccc(-c2n[nH]c(=S)n2-c2ccc(Br)cc2)c1	-17%	6.3µM*	4%	-5%	?
COC(=O)C1=CC(=O)N2CCN=C2S1	·	·	·	·	5%
O=C(Nc1ccccc1)C1CCCCC1	8%	-1%[59 µM]	-1%	12%	0%
Cc1ccc(/C=N/NC(=O)c2cc(C3CC3)nc3ccccc23)o1	4%	2%[59 µM]	-5%	50µM*	-11%
CC(C)C(=O)Nc1ccc(NC(=O)c2ccc([N+](=O)[O-])cc2Cl)cc1	1%	0%[59 µM]	-4%	3%	-24%
CCCC(=O)N(c1ccc2oc(C)c(C(C)=O)c2c1)S(=O)(=O)c1ccc(C(=O)O)cc1	-7%	35µM*	-1%	12%	-27%
